Reference: PubChem BioAssay (NCATS)
Results filed as inconclusive are left out. Active and inactive are the calls of the source. Calls come from the whole dose curve; as a rule, active = well fitted inhibition curve with a large enough effect; inconclusive = small, poorly fitted or top-dose-only effect; inactive = no such curve, though single readings can be large or run the other way.

What follows are compounds tested against Chromobox protein homolog 1 (Homo sapiens) (UniProt P83916) (assay: qHTS Validation Assay for Inhibitors of HP1-beta Chromodomain Interactions with Methylated Histone Tails (AID 488953; note: nearly all actives have a fitted effect of over 50% in size)). Settings: HP1-beta chromodomain / methylated histone peptide binding assay; series mostly up to 114 µM; activity change, negative = inhibition: at the top concentration.
Source text: As our understanding of epigenetics expands, it is becoming clear that players in this field are potential targets for drug development. This area of epigenetic therapy has established applications for the treatment of cancer and neurological diseases. We have been involved in this field for a number of years and have performed high-throughput screens to identify the first small molecule inhibitors of protein methyltransferases. These methyltransferases target multiple substrates, and thus regulate many arms of an epigenetic pathway. The methylation of different substrates often generates docking sites for effector proteins that harbor binding domains (chromo, tudor, PHD, MBT and ANK repeats).
It has been proposed that the binding sites generated for different proteins by these post-translational modifcations mediate downstream effects on chromatin. Consistent with this theory, di- and tri-methylation of histone H3K9 facilitates the binding of heterochromatin protein HP1. The HP1 protein harbors a chromodomain that is responsible for the methyl-dependent interaction between HP1 and lysine 9 of histone H3. HP1 was first described in flies as a heterochromatin associated protein that can regulate gene silencing. It harbors a chromodomain that binds H3K9me3. In addition, it harbors a chromoshadow domain that interacts with a large number of proteins that are involved in heterochromatin formation and gene repression. There are three highly related HP1 isoforms. All three variants are associated with pericentric heterochromatin and it is not clear whether they have specific or redundant functions. MPP8 is also involved in the repression of gene in euchromatic regions (unpublished data) and like HP1 its chromodomain binds H3K9me3. MPP8 harbors an ankyrin repeat region that is likely involved in binding and recruiting interacting proteins with transcriptional repressive function, much like the chromoshadow domain of HP1 does.
We hypothesize that by inhibiting specific protein-protein interactions we will be able to develop compounds that block a single arm of an epigenetic pathway. The specificity attained by blocking a single protein-protein interaction will be far greater than that attained by blocking the enzyme that regulates one of many interactions.
Low-affinity protein-protein interactions (Kd in the single- to double-digit micromolar range) such as those discussed here have been very difficult to assay by traditional techniques such as fluorescence polarization or fluorescence resonance energy transfer. We have developed a sensitive chemiluminescence-based assay (Quinn, et al. 2009), which serves as the starting point for this project.
The following is a validation assay to identify lead compounds that can block methyl-dependent protein-protein interactions (specifically HP1-beta), which can be used as probes to analyze these methyl-driven interactions and perhaps even developed into targeted epigenetic therapies.
Assay Provider: Mark T. Bedford, MD Anderson
Screening Center PI: Austin, C.P.
Screening Center: NIH Chemical Genomics Center [NCGC]
To each well, 2 uL of HP1-beta protein (final 50 nM) and 1 uL biotinylated histone peptide trimethylated at Lys9 [b-H3(1-18)K9me3] (final 50 nM) was added in 1x PBS buffer, pH 7.4, containing 0.01% Tween-20 using a nanoliter dispenser. Formation of a protein-peptide complex proceeded at room temperature for 30 min. A Kalypsys pin-tool was employed to transfer 23 nL of library compound solution in DMSO to each well. Aurintricarboxylic acid (ATA) was used as an intraplate control with a 12-point titration in duplicate. Following a 30 min incubation of the protein-peptide complex with compounds at room temperature, a mixture of 40 ug/mL each streptavidin-coated donor and nickel chelate acceptor AlphaScreen beads (final 10 ug/mL) was added in a 1 uL dispense for a final volume of 4 uL. Plates were incubated protected from the light for 30 min at room temperature. […]
% is set by controls: 0 for no effect and ±100 for the full control effect; potency is the fitted concentration of half-maximal effect.

Sequence of Chromobox protein homolog 1 (Homo sapiens) (P83916 whole entry, looked up): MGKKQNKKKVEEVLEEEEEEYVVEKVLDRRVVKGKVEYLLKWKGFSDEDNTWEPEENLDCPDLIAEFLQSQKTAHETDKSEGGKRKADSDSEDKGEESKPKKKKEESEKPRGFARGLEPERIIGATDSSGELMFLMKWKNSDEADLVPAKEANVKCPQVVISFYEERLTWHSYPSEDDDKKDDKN

| Compound | Potency | activity change, negative = inhibition |
| --- | --- | --- |
| Ic1ccccc1CNC1C2CCN(CC2)C1C(c1ccccc1)c1ccccc1 (stereo not given) | 44.7 µM (active) |  |
| CCCN1CCc2cccc3c2[C@H]1Cc1ccc(O)c(O)c1-3 | 70.8 µM (active) |  |
| Cc1c2ccncc2c(C)c2c1[nH]c1ccccc12 | 50.1 µM (active) |  |
| N[C@@H](Cn1ccc(=O)[nH]c1=O)C(=O)O |  | -0.174% (inactive) |
| CC1(C(=O)O)C2CCC(O2)C1(C)C(=O)O (stereo not given) | 0.0084 µM (active) |  |
| C[C@]12Cc3cn4c(nc3C=C1CCC1C2CC[C@@]2(C)[C@H]1CC[C@@]2(O)C#N)nc1ccccc14 (stereo not given in full) |  | -1.93% (inactive) |
| NCCc1c[nH]c2ccc(C(N)=O)cc12 |  | 3.92% (inactive) |
| Clc1ccc(N2CC3CCC(C2)N3)nn1 |  | -2.48% (inactive) |
| O=[N+]([O-])c1cc(O)c(O)c([N+](=O)[O-])c1 |  | -5.07% (inactive) |
| Cc1cc([C@@H]2CCCN2C)on1 |  | -10.1% (inactive) |
| CC(C)NP(=O)(NC(C)C)OP(=O)(NC(C)C)NC(C)C |  | -7.41% (inactive) |
| O=C1CC[C@@]2(O)C3Cc4ccc(O)c5c4C2(CCN3CC2CC2)[C@H]1O5 (stereo not given in full) |  | 7.76% (inactive) |
| OC1CCCCC1N1CCC(c2ccccc2)CC1 (stereo not given) |  | -9.77% (inactive) |
| COc1ccc2c(c1)[C@@]13CCCC[C@H]1[C@@H](C2)NCC3 |  | -10% (inactive) |
| O=S1(=O)N(CCN2CC=C(c3c[nH]c4cc(F)ccc34)CC2)c2cccc3c2N1CCC3 | 39.8 µM (active) |  |
| CC12NC(Cc3ccccc31)c1ccccc12 (stereo not given) |  | -4.52% (inactive) |
| CN1CCc2cccc(Cl)c2CC1 |  | -9.15% (inactive) |
| CC(C)(C)c1cc(C=C(C#N)C#N)cc(C(C)(C)C)c1O | 7.94 µM (active) |  |
| CO[C@H]1CC=C2CCN3CCC4=C(CC(=O)OC4)[C@]23C1 |  | 0.298% (inactive) |
| N#C/C(=C/c1ccc(O)c(O)c1)C(N)=S | 12.6 µM (active) |  |

| Compound | Potency | activity change, negative = inhibition |
| --- | --- | --- |
| C[N+](C)(C)CCOC(=O)CBr |  | 2.35% (inactive) |
| CCCn1c(=O)c2[nH]c(C3CCCC3)nc2n(CCCOC(=O)c2ccc(S(=O)(=O)F)cc2)c1=O |  | -0.546% (inactive) |
| CN1CCc2cc(O)cc3c2[C@H]1Cc1ccc(O)c(O)c1-3 | 1.34 µM (active) |  |
| CN(N=O)c1cc(O)ccc1O | 50.1 µM (active) |  |
| CCCn1c(C)c(C(=O)c2ccc3ccccc3c2)c2ccccc21 |  | 23.3% (inactive) |
| C[N+]1(C)CCc2cc3c(cc2[C@H]1[C@@H]1OC(=O)c2c1ccc1c2OCO1)OCO3 |  | -3.14% (inactive) |
| C=CCN(C1=NCCN1)c1c(Cl)cccc1Cl |  | -1.35% (inactive) |
| OCc1cnc[nH]1 |  | 6.77% (inactive) |
| C[N+]1(C)C2CCC1CC(OC(=O)c1c[nH]c3ccccc13)C2 (stereo not given) |  | 23.4% (inactive) |
| Oc1ccc2c3c1O[C@H]1c4oc5ccccc5c4C[C@@]4(O)C(C2)N(CC2CC2)CCC314 (stereo not given in full) |  | -6.75% (inactive) |
| NC(C(=O)O)c1cc(=O)[nH]o1 (stereo not given) |  | -5.83% (inactive) |
| CC(C)(C)c1o[nH]c(=O)c1CC(N)C(=O)O (stereo not given) |  | -3.08% (inactive) |
| NC(Cc1ccc(N(CCCl)CCCl)cc1)C(=O)O (stereo not given) | 0.0067 µM (active) |  |
| C[C@H](Cc1ccc2c(c1)OC(C(=O)O)(C(=O)O)O2)NC[C@H](O)c1cccc(Cl)c1 |  | 15.3% (inactive) |
| NC(=O)c1cc(N2CC2)c([N+](=O)[O-])cc1[N+](=O)[O-] |  | 1.77% (inactive) |
| CCN1C[C@@]2(COC)C3[C@@H](OC)C4[C@@H]1C3([C@@H]1C[C@]3(O)[C@H](OC(=O)c5ccccc5)[C@@H]1[C@]4(OC(C)=O)[C@@H](O)[C@@H]3OC)[C@H](OC)C[C@H]2O |  | 1.15% (inactive) |
| NCC(CP(=O)(O)O)c1ccc(Cl)cc1 (stereo not given) |  | -12.4% (inactive) |
| NC(CCCCCP(=O)(O)O)C(=O)O (stereo not given) |  | -0.93% (inactive) |
| CCCN1CCC[C@@H](c2cccc(O)c2)C1 |  | -1.89% (inactive) |
| NC(=O)COc1c(F)cc(SCCNS(=O)(=O)c2ccccc2)cc1F |  | -6.98% (inactive) |
